Results filed as inconclusive are left out. Activity calls are given as the source filed them. Rule for the calls: active = hit-call score of the fitted dose curve at least 0.9, where 1 is the maximum; inconclusive = response in the unintended direction; inactive = score below 0.9.

The AC50 is the concentration at which the activity in the assay is half-maximal.

The target of this test is human Retinoid X Receptor beta (RXRb), RXRB (gene 6257) (UniProt P28702). Nature of the test: ATG_RXRb_TRANS: Attagene TRANS-FACTORIAL HepG2 Assay for human Retinoid X Receptor beta (RXRb) (AID 2283013). Here is the method: ATG_TRANS is a cell-based, multiplexed-readout assay that uses HepG2, a human liver cell line, with measurements taken at 24 hours after chemical dosing in a 24-well plate.ATG_RXRb_TRANS is one of 30 assay component(s) measured or calculated from the ATG_TRANS assay. It is designed to make measurements of mRNA induction, a form of inducible reporter, as detected with fluorescence intensity signals by Reverse transcription polymerase chain reaction (RT-PCR) and Capillary electrophoresis technology.Data from the assay component ATG_RXRb_TRANS was analyzed into 1 assay endpoint. This assay endpoint, ATG_RXRb_TRANS, was analyzed in the positive analysis fitting direction relative to DMSO as the negative control and baseline of activity. Using a type of inducible reporter, measures of mRNA for gain-of-signal activity can be used to understand the reporter gene at the transcription factor-level as they relate to the gene RXRB. Furthermore, this assay endpoint can be referred to as a primary readout, because this assay has produced multiple assay endpoints where this one serves a reporter gene function. To generalize the intended target to other relatable targets, this assay endpoint is annotated to the nuclear receptor intended target family, where the subfamily is non-steroidal.
human Retinoid X Receptor beta (RXRb), RXRB (gene 6257), sequence (P28702 whole entry, looked up): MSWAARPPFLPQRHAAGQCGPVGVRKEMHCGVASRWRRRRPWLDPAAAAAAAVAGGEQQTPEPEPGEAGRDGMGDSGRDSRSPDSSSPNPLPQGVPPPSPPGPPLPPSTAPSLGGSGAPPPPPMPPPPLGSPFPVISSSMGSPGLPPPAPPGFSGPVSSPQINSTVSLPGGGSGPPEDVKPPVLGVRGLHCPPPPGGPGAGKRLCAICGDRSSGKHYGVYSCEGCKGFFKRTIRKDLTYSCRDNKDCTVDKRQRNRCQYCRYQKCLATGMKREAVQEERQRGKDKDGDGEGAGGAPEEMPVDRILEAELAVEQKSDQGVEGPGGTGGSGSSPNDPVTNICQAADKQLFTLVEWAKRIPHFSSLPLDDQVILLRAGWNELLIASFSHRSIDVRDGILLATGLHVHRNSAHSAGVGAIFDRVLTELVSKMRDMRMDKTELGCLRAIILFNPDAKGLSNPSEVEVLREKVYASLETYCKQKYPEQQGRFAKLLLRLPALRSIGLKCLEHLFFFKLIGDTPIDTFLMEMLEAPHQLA
Human liver HepG2 cells are transiently transfected with multiple reporter transcription units (MRTUs) in 6-well plates using FuGene 6 reagent (Roche; 3 ml FuGene/1 mg DNA). The MRTU constructs are regulated by a cis-regulating element (promoter). […] A major difference between the CIS and TRANS system is that in CIS activities of endogenous TFs are measured, whereas the TRANS assay evaluates changes in activities of exogenous, chimeric NR-Gal4 proteins. […] At the end of 24 hour incubation, total RNA was isolated using TriZol reagent (Invitrogen). The isolated RNA is then reverse-transcribed using oligo(dT) primer and Mo-MLV reverse transcriptase (Invitrogen) with DNAse I (Ambion) treatment for 30 min. The one-tenth of the produced cDNA was amplified by PCR using Taq DNA polymerase (Invitrogen) and two reporter sequence-specific primers. The PCR products were fluorescently labeled by primer extension with 6-arboxyfluorescein (6-FAM) 5'-labeled reporter sequence-specific primer (2 min at 95 C, 20 s at 68 C and 10 min at 72 C) and these products were digested with 5U of HpaI (New England Biolabs) for 2h at 37 C. The fragments were purified using Qiaquick PCR columns (Qiagen), analyzed on an ABI 3130xL genetic analyzer (Applied Biosystems) with peak positions identified by using a set of X-rhodamine (ROX)-labeled MapMarker1000 molecular weight standards (BioVentures). The raw capillary electrophoresis data was processed using Attagraph software (Attagene).
Turning to `CCCCCC1C(=O)CCC1CC(=O)OC` (stereo not given), the call was inactive.

As for `CC1=CCC(C(C)C)=CC1`, the call was inactive. Same read-out and setting: for `CCCC[N+](C)(CCCC)CCCC` the value was “inactive”.

On to `CCCCOCCOC(=O)c1ccccc1C(=O)OCCOCCCC`, for which the outcome was inactive. On the same count and under the same terms, to `O=C(O)c1ccco1` belongs “inactive”. In the case of `CCCCCCC(O)CCOC(C)=O` (stereo not given), the molecule was classed as inactive. Turning to `CC(=O)C1=C(C)[C@@H]2C[C@@]3(C1)[C@H](C)CC[C@H]3C2(C)C`, the AC50 was 21.4 µM (active). As for `CC(C)(O)CCc1ccccc1`, the outcome was inactive.

Consider `OCCCO`, for which the result was inactive. Turning to `CC/C=C\CCOC(=O)C(C)C`, the molecule was classed as inactive. Same read-out and setting: for `COC(=O)C(C)Oc1ccc(Oc2ncc(C(F)(F)F)cc2Cl)cc1` (stereo not given) the value was “inactive”. For the molecule `CCCCCC#CC(=O)OC`, the AC50 is 100 µM (active). Consider `CCC(C)(C)C1CCC(OC)CC1` (stereo not given), for which the molecule was classed as inactive. Consider `CC(=O)OCC=C(C)CCC=C(C)CCC=C(C)C`, for which the AC50 is 9.14 µM (active). With `[Na+]`, the molecule was called inactive. As to `CC(CCO)CC(C)(C)C` (stereo not given), the molecule was classed as inactive.

Consider `CC1=CC[C@@H](C(C)(C)O)CC1`, for which the call was inactive. Regarding `CCC(C)C1CCCCC1=O` (stereo not given), the call was inactive. Take `CC(C)(C)c1cccc(O)c1`: the AC50 was 66.4 µM (active). In the case of `O=[N+]([O-])c1cc(N(CCO)CCO)ccc1NCCO`, the result was inactive. Same read-out and setting: to `CC(O)CNCC(C)O` (stereo not given) belongs “inactive”; to `CC/C(=C(\c1ccccc1)c1ccc(OCCN(C)C)cc1)c1ccccc1`, “inactive”. With `CCCCCCCCCCCCN1CCOCC1`, the AC50 was 42.8 µM (active).

In the case of `ClCCOCCOCCCl`, the molecule was classed as inactive.

For the molecule `O=c1cc[nH]cc1`, the molecule was called inactive. Same read-out and setting: for `N#CCCNCCC#N` the value was “inactive”. Consider `O=C(OCc1ccccc1)c1ccccc1O`, for which the AC50 is 50.1 µM (active).

For `CCCCCCCC1CCCC1=O` (stereo not given), the outcome was inactive. With `N#CCCCC(C#N)CCC#N` (stereo not given), the result was inactive. For `CCOC(=O)CCCCCCCCC(=O)OCC`, the molecule was classed as inactive.

In the case of `c1ccc(Sc2ccccc2)cc1`, the AC50 was 100 µM (active). As for `O=C(O)c1cccc(Cl)n1`, the result was inactive. `CC(CO)c1ccccc1` (stereo not given): the molecule was classed as inactive. Still for that read-out and setting: to `CCC(CC)CO` belongs “inactive”. For `CCC(C)(C)C1CCC(=O)CC1`, the AC50 was 50.6 µM (active). For the molecule `O=S1(=O)CC(Cl)(Cl)C(Cl)(Cl)C1`, the outcome was inactive. Regarding `CC(CO)(CO)[N+](=O)[O-]`, the molecule was called inactive. For `CCCCCCCCOC(=O)c1ccc(O)cc1`, the AC50 is 11.1 µM (active).

Turning to `COc1ccccc1NC(=O)CC(C)=O`, the molecule was called inactive. In the case of `CCCCCCCCCC(=O)OCC`, the AC50 is 100 µM (active).

These data come from PubChem BioAssay (EPA / NIEHS).
